Measured values as given in PubChem BioAssay (EPA / NIEHS).
Active and inactive are the calls of the source. Rule for the calls: active = hit-call score of the fitted dose curve at least 0.9, where 1 is the maximum; inactive = score below 0.9.

Key:
[1] = ATG_CRE_CIS: Attagene CIS-FACTORIAL HepG2 Assay for human cAMP Responsive Element (CRE) binding protein 3 (AID 2282926); settings: HepG2 CRE cis-reporter, Attagene multiplexed mRNA; actives raise or lower the signal
How it was run: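 Transfected HepG2 were treated for 24 hours, then RNA was extracted and reporter cDNA amplified with sequence-specific primers. Labelled fragments were separated by capillary electrophoresis, and the CRE signal was fitted bidirectionally with DMSO as baseline.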

[2] = molecular target: CCAAT/enhancer-binding protein beta (Homo sapiens) (UniProt P17676); test: ATG_C_EBP_CIS: Attagene CIS-FACTORIAL HepG2 Assay for human CCAAT/Enhancer Binding Protein (C/EBP) beta (AID 2282927); settings: HepG2 Attagene cis-factorial transcription factor reporter; actives raise or lower the signal
How it was run: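 Endogenous C/EBPb-driven reporter transcripts measured in transfected human HepG2 cells at 24 h via RT-PCR and capillary electrophoresis of labelled fragments. Activity fitted in both directions relative to DMSO baseline.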

[3] = ATG_CMV_CIS: Attagene CIS-FACTORIAL HepG2 Assay for human CMV (Internal Marker) (AID 2282928); settings: HepG2 CMV promoter reporter, transcription factor profiling; actives raise or lower the signal;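 note: endpoint acts as a background internal control marker rather than a target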
How it was run: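 CMV internal-marker background readout in transiently transfected HepG2 cells bearing cis-regulated reporter units. Reporter mRNA is measured 24 h after dosing by RT-PCR and capillary electrophoresis, with bidirectional fitting against DMSO.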

[4] = ATG_DR4_LXR_CIS: Attagene CIS-FACTORIAL HepG2 Assay for human Liver X Receptor (LXR), DR4 submotif (AID 2282929); settings: HepG2 Attagene DR4 cis-reporter, mRNA transcription; actives raise or lower the signal
How it was run: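 After transient transfection with multiplexed cis-promoter reporter units, HepG2 cells received test chemicals for 24 h. Reporter mRNA induction, detected by fluorescence after RT-PCR and capillary electrophoresis, was scored relative to DMSO.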

[5] = molecular target: Aryl hydrocarbon receptor (Homo sapiens) (UniProt P35869); test: ATG_Ahr_CIS: Attagene CIS-FACTORIAL HepG2 Assay for human Aryl Hydrocarbon Receptor (Ahr) (AID 2282930); settings: HepG2 AhR cis-factorial reporter transcription; actives raise or lower the signal
How it was run: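 Reporter mRNA levels, quantified by RT-PCR and fluorescent capillary electrophoresis, reflect endogenous AhR transcriptional activity in HepG2 cells carrying transfected cis-promoter reporter constructs. Readout at 24 h post-dose; gain or loss fitted against DMSO baseline.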

[6] = ATG_AP_2_CIS: Attagene CIS-FACTORIAL HepG2 Assay for human Activator Protein 2 (AP-2) (AID 2282932); settings: HepG2 AP-2 cis-reporter, Attagene transcription factor profiling; actives raise or lower the signal
How it was run: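 HepG2, transient MRTU transfection, cis-regulated reporters; 24 h compound exposure; RNA isolated, RT-PCR, 6-FAM labelling, HpaI digest, CE fluorescence. DMSO = negative control/baseline, bidirectional fit.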

[7] = ATG_BRE_CIS: Attagene CIS-FACTORIAL HepG2 Assay for human Bone Morphogenetic Protein (BMP) Response Element (BRE) (AID 2282933); settings: HepG2 BMP response element reporter, Attagene transcription factor profiling; actives raise or lower the signal
How it was run: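 Fluorescence-labelled reporter cDNA fragments, separated by capillary electrophoresis, gave the signal for this component of a 52-readout multiplex. HepG2 cells were transfected, exposed to chemicals for 24 h, and compared with DMSO using bidirectional fitting.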

[8] = molecular target: Retinoic acid receptor alpha (Homo sapiens) (UniProt P10276); test: ATG_DR5_RAR_CIS: Attagene CIS-FACTORIAL HepG2 Assay for human Retinoic Acid Receptor Alpha (RARE), DR5 submotif (AID 2282934); settings: HepG2 Attagene cis-factorial RARE DR5 reporter, mRNA; actives raise or lower the signal;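 for AC50: reporter responds to endogenous RAR alpha beta and gamma in HepG2 not RARA alone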
How it was run: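 Reporter transcripts from a DR5-regulated unit, measured via RT-PCR plus capillary electrophoresis, reflect endogenous RAR activity in transiently transfected human HepG2 liver cells. Exposure lasted 24 h; gain or loss of signal scored against DMSO.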

[9] = molecular target: Transcription factor E2F1 (Homo sapiens) (UniProt Q01094); test: ATG_E2F_CIS: Attagene CIS-FACTORIAL HepG2 Assay for human E2F Transcription Factor 1 (AID 2282935); settings: HepG2 Attagene cis-reporter, E2F reporter RNA transcripts; actives raise or lower the signal
How it was run: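 Cis-element reporter mRNA induction in transiently transfected HepG2, 24 h exposure. Activity fitted in both directions relative to DMSO negative control.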

[10] = ATG_E_Box_CIS: Attagene CIS-FACTORIAL HepG2 Assay for human Enhancer Box (E-box) (AID 2282936); settings: HepG2 E-box cis-reporter transcription, actives raise or lower the signal
How it was run: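 Cells: HepG2 (human liver), transient MRTU transfection. Exposure 24 h. RNA → oligo(dT) RT → PCR → 6-FAM label → HpaI → CE. Activity fitted both directions relative to DMSO.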

[11] = ATG_EGR_CIS: Attagene CIS-FACTORIAL HepG2 Assay for human Early Growth Response 1 (EGR1) (AID 2282938); settings: HepG2 Attagene CIS-FACTORIAL EGR reporter mRNA; actives raise or lower the signal
How it was run: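 Fluorescent capillary-electrophoresis signal of reporter cDNA fragments serves as read-out. HepG2 cells bear transiently transfected cis-promoter reporter units and are exposed 24 h; gain- or loss-of-signal is fitted against DMSO.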

[12] = ATG_M_19_CIS: Attagene CIS-FACTORIAL HepG2 Assay for M19 Transcription Factor (Internal Marker) (AID 2282939); settings: HepG2 Attagene CIS-FACTORIAL M19 internal marker reporter; actives raise or lower the signal
How it was run: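 HepG2, MRTU transient transfection, 24 h dosing. Total RNA → RT-PCR → 6-FAM primer extension → HpaI digest → CE fluorescence. Bidirectional curve fit, DMSO negative control.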

[13] = ATG_Ets_CIS: Attagene CIS-FACTORIAL HepG2 Assay for human Erythroblast Transformation Specific (ETS) (AID 2282941); settings: HepG2 ETS cis-reporter transcription, actives raise or lower the signal
How it was run: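 HepG2 cells transfected with multiple cis-regulated reporter units measuring endogenous ETS-driven transcription, 24 h after dosing. Reporter mRNA quantified by RT-PCR with capillary electrophoresis; bidirectional fit relative to DMSO.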

[14] = molecular target: Hepatocyte nuclear factor 3-beta (Homo sapiens) (UniProt Q9Y261); test: ATG_FoxA2_CIS: Attagene CIS-FACTORIAL HepG2 Assay for human Forkhead box A2 (FOXA2) (AID 2282942); settings: HepG2 cis-reporter transcription factor activity, 24 h; actives raise or lower the signal
How it was run: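 Fluorescence signal of reporter cDNA fragments, separated by capillary electrophoresis, reflects endogenous transcription factor activity in transfected HepG2 after 24 h. Both increases and decreases fitted against DMSO.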

[15] = ATG_FoxO_CIS: Attagene CIS-FACTORIAL HepG2 Assay for human Forkhead box O (FoxO) (AID 2282943); settings: HepG2 Attagene cis-reporter, FoxO element, mRNA; actives raise or lower the signal
How it was run: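 Endogenous transcription factor activity read from multiplexed cis-promoter reporter transcripts in transiently transfected HepG2, 24 h after dosing. Reporter RNA measured via RT-PCR plus capillary electrophoresis of FAM-labeled products; gain or loss relative to DMSO.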

[16] = ATG_GATA_CIS: Attagene CIS-FACTORIAL HepG2 Assay for human GATA Binding Protein (AID 2282944); settings: HepG2 GATA cis-element reporter, Attagene multiplex mRNA; actives raise or lower the signal
How it was run: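 Cells: HepG2, transiently transfected with cis-regulated reporter transcription units. Exposure: 24 h. Detection: RT-PCR plus capillary electrophoresis of FAM-labeled fragments. Analysis: bidirectional, DMSO as baseline.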

[17] = ATG_GLI_CIS: Attagene CIS-FACTORIAL HepG2 Assay for human Zinc Finger Protein GLI1 (AID 2282945); settings: HepG2, Attagene cis-factorial reporter mRNA, GLI element; actives raise or lower the signal
How it was run: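 Bidirectional curve fits relative to DMSO, using reporter mRNA levels from RT-PCR plus capillary electrophoresis. Cells were HepG2 transiently carrying cis-regulated reporter constructs, harvested 24 h after dosing.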

[18] = ATG_M_61_CIS: Attagene CIS-FACTORIAL HepG2 Assay for M61 Transcription Factor (Internal Marker) (AID 2282937); settings: HepG2 Attagene CIS-FACTORIAL M61 internal marker reporter; actives raise or lower the signal
How it was run: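 Using transiently transfected HepG2 liver cells, reporter transcript levels were assessed 24 h post-dosing by RT-PCR and capillary electrophoresis. Changes in either direction were fitted relative to DMSO controls.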

[19] = ATG_AP_1_CIS: Attagene CIS-FACTORIAL HepG2 Assay for human Activator Protein 1 (AP-1) (AID 2282931); settings: HepG2 Attagene cis-factorial AP-1 reporter mRNA; actives raise or lower the signal
How it was run: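 After 24 h incubation with test chemical, RNA from transfected HepG2 cells was reverse-transcribed, amplified, fluorescently labelled and digested before capillary electrophoresis. Reporters were driven by cis-regulatory promoters; activity fitted bidirectionally versus DMSO.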

Sequence of Hepatocyte nuclear factor 3-beta (Homo sapiens) (Q9Y261 whole entry, looked up, the tested form may be a part): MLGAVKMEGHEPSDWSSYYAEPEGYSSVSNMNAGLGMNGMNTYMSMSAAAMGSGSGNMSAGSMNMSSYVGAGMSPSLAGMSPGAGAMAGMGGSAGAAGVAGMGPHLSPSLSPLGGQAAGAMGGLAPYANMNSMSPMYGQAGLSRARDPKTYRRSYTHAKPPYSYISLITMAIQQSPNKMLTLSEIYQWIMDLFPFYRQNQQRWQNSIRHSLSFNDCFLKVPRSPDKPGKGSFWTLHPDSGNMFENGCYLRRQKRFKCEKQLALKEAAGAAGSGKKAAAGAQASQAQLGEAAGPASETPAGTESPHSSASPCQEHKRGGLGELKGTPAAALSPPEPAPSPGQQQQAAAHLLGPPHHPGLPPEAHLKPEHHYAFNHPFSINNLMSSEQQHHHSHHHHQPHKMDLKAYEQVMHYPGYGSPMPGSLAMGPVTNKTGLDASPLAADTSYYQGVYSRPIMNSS
Sequence of Retinoic acid receptor alpha (Homo sapiens) (P10276 whole entry, looked up): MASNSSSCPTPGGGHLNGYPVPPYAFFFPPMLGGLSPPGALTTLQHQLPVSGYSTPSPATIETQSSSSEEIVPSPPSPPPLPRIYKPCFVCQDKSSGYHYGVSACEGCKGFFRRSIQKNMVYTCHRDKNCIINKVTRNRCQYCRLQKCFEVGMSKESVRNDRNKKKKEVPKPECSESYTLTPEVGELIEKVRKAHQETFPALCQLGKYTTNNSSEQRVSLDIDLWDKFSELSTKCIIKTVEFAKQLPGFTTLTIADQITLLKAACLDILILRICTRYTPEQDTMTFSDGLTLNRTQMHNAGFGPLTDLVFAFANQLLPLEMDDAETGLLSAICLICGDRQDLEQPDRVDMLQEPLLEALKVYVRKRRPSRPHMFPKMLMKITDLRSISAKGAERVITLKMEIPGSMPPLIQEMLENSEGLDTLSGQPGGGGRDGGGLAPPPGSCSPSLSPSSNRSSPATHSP
Sequence of CCAAT/enhancer-binding protein beta (Homo sapiens) (P17676 whole entry, looked up, the tested form may be a part): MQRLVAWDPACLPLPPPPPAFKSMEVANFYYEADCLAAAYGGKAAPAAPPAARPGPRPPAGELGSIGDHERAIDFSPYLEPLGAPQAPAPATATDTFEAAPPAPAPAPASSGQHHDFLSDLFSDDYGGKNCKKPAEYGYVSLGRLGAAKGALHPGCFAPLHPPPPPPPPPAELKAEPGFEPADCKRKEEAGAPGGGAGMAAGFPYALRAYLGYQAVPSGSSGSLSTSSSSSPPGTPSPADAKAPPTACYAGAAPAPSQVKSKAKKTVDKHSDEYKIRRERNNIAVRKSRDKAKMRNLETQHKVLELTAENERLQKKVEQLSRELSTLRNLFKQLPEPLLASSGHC
Sequence of Transcription factor E2F1 (Homo sapiens) (Q01094 whole entry, looked up): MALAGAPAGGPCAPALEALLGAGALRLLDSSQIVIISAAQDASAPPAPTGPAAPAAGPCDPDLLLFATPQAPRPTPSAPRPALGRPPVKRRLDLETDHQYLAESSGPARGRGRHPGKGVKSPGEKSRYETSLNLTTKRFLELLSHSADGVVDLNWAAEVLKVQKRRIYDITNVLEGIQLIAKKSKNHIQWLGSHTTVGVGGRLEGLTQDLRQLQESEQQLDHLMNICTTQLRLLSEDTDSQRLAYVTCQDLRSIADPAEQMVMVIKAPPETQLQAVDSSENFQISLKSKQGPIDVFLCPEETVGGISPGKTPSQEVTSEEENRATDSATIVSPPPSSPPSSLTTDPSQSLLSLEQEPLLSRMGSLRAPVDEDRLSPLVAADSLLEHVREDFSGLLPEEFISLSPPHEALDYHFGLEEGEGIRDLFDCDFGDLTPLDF
Sequence of Aryl hydrocarbon receptor (Homo sapiens) (P35869 whole entry, looked up): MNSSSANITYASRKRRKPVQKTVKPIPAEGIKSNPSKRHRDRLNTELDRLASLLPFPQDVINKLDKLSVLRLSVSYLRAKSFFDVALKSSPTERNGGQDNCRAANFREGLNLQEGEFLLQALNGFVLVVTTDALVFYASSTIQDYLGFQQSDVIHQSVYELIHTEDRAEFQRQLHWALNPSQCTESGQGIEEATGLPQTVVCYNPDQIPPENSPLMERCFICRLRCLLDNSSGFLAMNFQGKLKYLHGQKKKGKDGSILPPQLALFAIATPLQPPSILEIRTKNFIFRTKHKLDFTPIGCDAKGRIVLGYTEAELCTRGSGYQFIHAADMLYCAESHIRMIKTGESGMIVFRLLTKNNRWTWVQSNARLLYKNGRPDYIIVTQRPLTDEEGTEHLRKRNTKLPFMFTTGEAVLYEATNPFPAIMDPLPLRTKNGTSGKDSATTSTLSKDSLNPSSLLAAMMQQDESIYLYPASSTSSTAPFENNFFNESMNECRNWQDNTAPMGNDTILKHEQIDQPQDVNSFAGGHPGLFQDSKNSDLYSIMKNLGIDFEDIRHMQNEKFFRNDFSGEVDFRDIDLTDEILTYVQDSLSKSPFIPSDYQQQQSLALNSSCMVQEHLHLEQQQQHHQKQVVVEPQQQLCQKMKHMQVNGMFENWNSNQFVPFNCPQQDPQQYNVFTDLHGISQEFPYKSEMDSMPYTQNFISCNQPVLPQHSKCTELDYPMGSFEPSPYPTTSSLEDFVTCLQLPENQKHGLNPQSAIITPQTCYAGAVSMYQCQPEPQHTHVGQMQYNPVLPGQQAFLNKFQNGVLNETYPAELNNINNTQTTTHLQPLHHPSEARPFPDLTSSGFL

O=C(CC(=O)c1ccccc1)c1ccccc1
AC50 [1]: 51.1 µM (active) | AC50 [2]: 70.4 µM (active) | AC50 [3]: 47.2 µM (active) | outcome [4]: inactive | AC50 [5]: 25.9 µM (active) | outcome [6]: inactive | outcome [7]: inactive | AC50 [8]: 62.5 µM (active) | outcome [9]: inactive | AC50 [10]: 42.5 µM (active) | AC50 [11]: 100 µM (active) | outcome [12]: inactive | outcome [13]: inactive | outcome [14]: inactive | outcome [15]: inactive | AC50 [16]: 171 µM (active) | AC50 [17]: 157 µM (active)

CCCSc1ccc2nc(NC(=O)OC)[nH]c2c1
outcome [1]: inactive | outcome [2]: inactive | outcome [3]: inactive | outcome [4]: inactive | outcome [5]: inactive | outcome [6]: inactive | outcome [7]: inactive | outcome [8]: inactive | outcome [9]: inactive | outcome [10]: inactive | outcome [11]: inactive | outcome [12]: inactive | outcome [13]: inactive | outcome [14]: inactive | outcome [15]: inactive | outcome [16]: inactive | outcome [17]: inactive

Cc1ncc[nH]1
outcome [1]: inactive | outcome [2]: inactive | outcome [3]: inactive | outcome [4]: inactive | outcome [5]: inactive | outcome [6]: inactive | outcome [7]: inactive | outcome [8]: inactive | outcome [9]: inactive | outcome [10]: inactive | outcome [18]: inactive | outcome [11]: inactive | outcome [12]: inactive | outcome [13]: inactive | outcome [14]: inactive | outcome [15]: inactive | outcome [16]: inactive | outcome [17]: inactive

CC(=O)CC(=O)Nc1ccc(C)cc1C
outcome [1]: inactive | outcome [2]: inactive | outcome [3]: inactive | outcome [4]: inactive | outcome [5]: inactive | outcome [6]: inactive | outcome [7]: inactive | outcome [8]: inactive | outcome [9]: inactive | outcome [10]: inactive | outcome [11]: inactive | outcome [12]: inactive | outcome [13]: inactive | outcome [14]: inactive | outcome [15]: inactive | outcome [16]: inactive | outcome [17]: inactive

COc1cc(Cl)c(OC)cc1N
outcome [1]: inactive | outcome [2]: inactive | outcome [3]: inactive | outcome [4]: inactive | AC50 [5]: 51.2 µM (active) | outcome [6]: inactive | outcome [7]: inactive | outcome [8]: inactive | outcome [9]: inactive | outcome [10]: inactive | outcome [18]: inactive | outcome [11]: inactive | outcome [12]: inactive | outcome [13]: inactive | outcome [14]: inactive | outcome [16]: inactive | outcome [17]: inactive

O=P(O)(O)O
outcome [1]: inactive | outcome [2]: inactive | outcome [3]: inactive | outcome [4]: inactive | outcome [5]: inactive | outcome [19]: inactive | outcome [6]: inactive | outcome [8]: inactive | outcome [9]: inactive | outcome [10]: inactive | outcome [12]: inactive | outcome [13]: inactive | outcome [15]: inactive | outcome [16]: inactive | outcome [17]: inactive

c1ccc(CN(Cc2ccccc2)Cc2ccccc2)cc1
outcome [1]: inactive | outcome [2]: inactive | outcome [3]: inactive | AC50 [4]: 18.4 µM (active) | outcome [5]: inactive | outcome [6]: inactive | outcome [7]: inactive | outcome [8]: inactive | outcome [9]: inactive | outcome [10]: inactive | outcome [18]: inactive | outcome [11]: inactive | outcome [12]: inactive | outcome [13]: inactive | outcome [14]: inactive | outcome [15]: inactive | outcome [16]: inactive | AC50 [17]: 100 µM (active)
